Test [1] can be described thus: qHTS assay to identify small molecule agonists of the RXR signaling pathway - cell viability counter screen (AID 1159529). Also: nearly all actives have a fitted effect of over 50% in size. Also: potency is read from the fitted curve at half-maximal effect. The method in brief:
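Counter screen: CellTiter-Glo luminescence. Cells: RXR-alpha-UAS-bla HEK 293T. Medium: 2% charcoal-stripped FBS. Treatment: 16 h, 37 C. Reagent incubation: 30 min, RT.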
(In general: Quantitative high-throughput screening tests each substance at several concentrations.)

The nature of test [2]: qHTS assay to identify small molecule antagonists of the retinoid acid receptor (RAR) signaling pathway - cell viability counter screen (AID 1159551). Also: nearly all actives have a fitted effect of over 35% in size. Also: potency is read from the fitted curve at half-maximal effect. The method in brief:
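Following overnight attachment, C3RL4 reporter cells received DMSO-dissolved compounds and then retinol (1 uM final). Six hours later at 37 C, ATP content was measured by CellTiter-Glo luminescence.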

The nature of test [3]: qHTS assay to identify small molecule antagonists of the retinoic acid receptor (RAR) signaling pathway (AID 1159552; also: nearly all actives have a fitted effect of over 50% in size; also: potency is read from the fitted curve at half-maximal effect). The method in brief: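 Antagonism of retinol-induced RARE reporter activity was measured in C3RL4 cells. Exposure to compounds and 1 uM final retinol lasted 6 hr at 37 C, with luminescence as endpoint.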
Test [4] can be described thus: qHTS assay to identify small molecule agonists of the retinoic acid receptor (RAR) signaling pathway (AID 1159553). Also: potency is read from the fitted curve at half-maximal effect. The note with it: C3RL4 RARE luciferase reporter, agonist, 6 h; activation: at 73.3 µM (top of the series) unless noted. The method in brief:
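Cell line C3RL4, RARE luciferase reporter. Treatment: compounds in DMSO, 6 hr, 37 C, 5% CO2, after overnight plating. Detection: luminescence, 30 min RT after reagent.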

Test [5] can be described thus: qHTS assay to identify small molecule antagonists of the estrogen related receptor (ERR) signaling pathway from Tox21 library - cell viability counter screen (AID 1224834). Also: nearly all actives have a fitted effect of over 30% in size. Also: potency is read from the fitted curve at half-maximal effect. The method in brief:
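Viability readout (CellTiter-Fluor fluorescence, 30 min at 37 C) multiplexed with the ERR assay; cells treated 17.5 h at 37 C with compounds delivered in DMSO.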

Test [6] has as its target Luciferin 4-monooxygenase (Photinus pyralis) (UniProt P08659). Put plainly: qHTS assay to identify small molecule inhibitors of firefly luciferase (AID 1224835). Also: nearly all actives have a fitted effect of over 25% in size. The method in brief: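 Inhibition of purified Photinus luciferase is measured by luminescence. Substrate levels (D-luciferin, ATP) sit at their KM values. Each compound is tested in a concentration series.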
A short description of test [7]: qHTS assay to identify small molecule agonists of the constitutive androstane receptor (CAR) signaling pathway - cell viability counter screen (AID 1224836). Also: nearly all actives have a fitted effect of over 45% in size. Also: potency is read from the fitted curve at half-maximal effect. The method in brief: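 Double-stable HepG2 hepatoma cells (hCAR plus CYP2B6-2.2kb) are treated for 23 h at 37 C with test compounds in 15-point concentration series. PK11195 at 0.75 uM final is co-added. Cell viability is quantified by CellTiter-Fluor.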

Test [8] in a line: qHTS assay to identify small molecule antagonists of the constitutive androstane receptor (CAR) signaling pathway - cell viability counter screen (AID 1224837). Also: nearly all actives have a fitted effect of over 45% in size. Also: potency is read from the fitted curve at half-maximal effect. The method in brief:
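Fluorescence from CellTiter-Fluor served as the viability signal. Human hepatoma HepG2 cells stably bearing hCAR and CYP2B6-2.2kb received compound plus CITCO (50 nM final) for 23 hr.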

In test [9] the target is Nuclear receptor subfamily 1 group I member 3 (Homo sapiens) (UniProt Q14994). Put plainly: qHTS assay to identify small molecule antagonists of the constitutive androstane receptor (CAR) signaling pathway (AID 1224838).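 Also: HepG2 cells stably expressing hCAR with CYP2B6 luciferase reporter stimulated by CITCO; nearly all actives have a fitted effect of over 40% in size.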 Also: potency is read from the fitted curve at half-maximal effect. The method in brief:
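Quantitative HTS in double-stable HepG2-CYP2B6-hCAR cells. After 4 h plating, cells get compound (15 concentrations) and CITCO at 50 nM final, incubate 24 h at 37 C, then ONE-Glo luminescence is read.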

Test [10] shares this target. Put plainly: qHTS assay to identify small molecule agonists of the constitutive androstane receptor (CAR) signaling pathway (AID 1224839).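 Also: HepG2 cells stably carrying human CAR and a CYP2B6 luciferase reporter; nearly all actives have a fitted effect of over 15% in size.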 The method in brief:
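Readout: firefly luciferase luminescence via ONE-Glo. System: HepG2 double-stable for hCAR and CYP2B6-2.2kb. Conditions: 15-point compound titration, PK11195 at 0.75 uM final, 24 h incubation.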

Test [11] can be described thus: qHTS assay to identify small molecule antagonists of the estrogen related receptor signaling pathway with the pleiotropic PPARgamma coactivator (PGC) from Tox21 10K library - cell viability counter screen (AID 1224840; active = well fitted cell-killing curve with a large enough effect in the repeat runs, not every such curve was filed as active; also: nearly all actives have a fitted effect of over 40% in size; also: potency is read from the fitted curve at half-maximal effect). The method in brief: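 Compounds in DMSO, alongside positive and negative controls, were pinned onto PGC/ERR cells (2,000 per well). Exposure lasted 17.5 hours at 37 C, followed by a 30-minute CellTiter-Fluor incubation and fluorescence reading.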

Test [12] deals with Thyrotropin receptor (Homo sapiens) (UniProt P16473). Put plainly: qHTS assay to identify small molecule agonists of the thyroid stimulating hormone receptor (TSHR) signaling pathway (AID 1224843; calls by dose curve; also: nearly all actives have a fitted effect of over 45% in size; also: potency is read from the fitted curve at half-maximal effect). The method in brief:
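Screening of the Tox21 10K collection used HEK293 cells engineered with TSHR at 800 cells per well. After a 30-min room-temperature compound exposure, HTRF cAMP reagents were added and fluorescence recorded 1 h later.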

The nature of test [13]: qHTS assay to identify small molecule antagonists of the estrogen related receptor signaling pathway with the pleiotropic PPARgamma coactivator (PGC) from Tox21 10K library (AID 1224841; call rule not given here; also: actives are mostly falling curves and most rising ones were filed inactive; nearly all actives have a fitted effect of over 50% in size). The method in brief:
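Compound exposure ran 18 hours at 37 C in PGC/ERR cells (2,000/well) that had first rested 6 hours in a 37 C/5% CO2 incubator. Luciferase activity was then detected with One-Glo after a 30-minute room-temperature step.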

Test [14] is described as follows: qHTS assay to identify small molecule agonists of the estrogen related receptor signaling pathway with the pleiotropic PPARgamma coactivator (PGC) from Tox21 10K library (AID 1224842). Also: nearly all actives have a fitted effect of over 15% in size. The method in brief: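 Luminescence from One-Glo (30 min, room temperature) measured after PGC/ERR cells had 18 h at 37 C with pinned compound (23 nL in DMSO). Cells had been seeded at 2,000 per well and pre-incubated 6 h.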

Structures are written as SMILES. Values joined by “and” are separate entries in the source; they are usually repeats but may differ in a detail not shown here. Equal entries are not always repeated. Inconclusive results are not listed. Active and inactive are the calls of the source. Unless noted, calls follow the shape of the dose curve; as a rule, active = well fitted curve in the direction sought with a large enough effect in the repeat runs; inconclusive = weak or mixed curves; inactive = no such curve, though single readings can be large; an effect the other way counts as inactive or inconclusive.

Sequence of Nuclear receptor subfamily 1 group I member 3 (Homo sapiens) (Q14994 whole entry, looked up): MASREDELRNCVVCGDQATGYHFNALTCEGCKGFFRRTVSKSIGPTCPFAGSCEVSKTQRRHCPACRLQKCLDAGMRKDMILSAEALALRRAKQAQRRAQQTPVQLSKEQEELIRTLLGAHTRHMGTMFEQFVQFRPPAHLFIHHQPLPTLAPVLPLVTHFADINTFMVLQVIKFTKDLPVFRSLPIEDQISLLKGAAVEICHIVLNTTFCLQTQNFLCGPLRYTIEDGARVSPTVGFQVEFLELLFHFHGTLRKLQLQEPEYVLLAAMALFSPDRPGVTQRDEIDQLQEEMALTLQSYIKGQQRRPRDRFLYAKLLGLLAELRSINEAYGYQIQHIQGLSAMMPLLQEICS
Sequence of Thyrotropin receptor (Homo sapiens) (P16473 whole entry, looked up): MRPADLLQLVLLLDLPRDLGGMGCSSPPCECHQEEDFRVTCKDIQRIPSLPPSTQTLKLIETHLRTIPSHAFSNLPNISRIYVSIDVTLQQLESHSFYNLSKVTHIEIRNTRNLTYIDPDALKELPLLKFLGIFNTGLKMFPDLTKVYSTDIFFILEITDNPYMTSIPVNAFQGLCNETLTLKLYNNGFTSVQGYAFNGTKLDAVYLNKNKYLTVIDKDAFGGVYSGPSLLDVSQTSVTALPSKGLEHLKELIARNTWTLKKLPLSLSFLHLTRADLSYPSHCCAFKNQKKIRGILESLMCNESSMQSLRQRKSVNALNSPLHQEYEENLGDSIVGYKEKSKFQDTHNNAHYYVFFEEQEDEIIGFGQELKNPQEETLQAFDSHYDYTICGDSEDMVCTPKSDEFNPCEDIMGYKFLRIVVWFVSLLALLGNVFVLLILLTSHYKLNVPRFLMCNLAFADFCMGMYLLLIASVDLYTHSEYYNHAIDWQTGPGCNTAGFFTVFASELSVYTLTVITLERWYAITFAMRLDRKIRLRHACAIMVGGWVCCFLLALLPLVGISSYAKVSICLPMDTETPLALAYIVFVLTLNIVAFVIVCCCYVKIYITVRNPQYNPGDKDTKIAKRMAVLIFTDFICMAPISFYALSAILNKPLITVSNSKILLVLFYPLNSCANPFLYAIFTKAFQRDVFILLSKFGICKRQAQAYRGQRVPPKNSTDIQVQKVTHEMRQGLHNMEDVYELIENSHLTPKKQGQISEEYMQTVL
Sequence of Luciferin 4-monooxygenase (Photinus pyralis) (P08659 whole entry, looked up): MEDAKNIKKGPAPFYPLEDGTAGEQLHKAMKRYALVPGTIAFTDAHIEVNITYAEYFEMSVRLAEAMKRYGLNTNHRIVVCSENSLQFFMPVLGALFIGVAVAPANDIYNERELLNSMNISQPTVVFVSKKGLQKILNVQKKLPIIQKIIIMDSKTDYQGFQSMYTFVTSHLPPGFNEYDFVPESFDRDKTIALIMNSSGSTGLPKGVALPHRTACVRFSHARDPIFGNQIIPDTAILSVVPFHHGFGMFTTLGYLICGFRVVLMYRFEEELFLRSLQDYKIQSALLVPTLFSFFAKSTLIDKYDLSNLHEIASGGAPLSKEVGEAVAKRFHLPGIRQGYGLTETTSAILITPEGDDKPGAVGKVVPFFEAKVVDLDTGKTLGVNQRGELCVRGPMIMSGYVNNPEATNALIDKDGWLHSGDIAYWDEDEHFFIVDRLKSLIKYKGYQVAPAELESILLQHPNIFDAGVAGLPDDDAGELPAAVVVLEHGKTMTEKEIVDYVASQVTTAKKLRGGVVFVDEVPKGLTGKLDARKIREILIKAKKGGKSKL

Turning to `CC(C)(O)C#N`, the Potency result in test [1], in test [2], in test [3], in test [4], in test [5] and in [6] was “inactive” throughout. For the same molecule, the Potency entry in test [7], in test [8], in [9], in test [10], in test [11] and in test [12] was “inactive” in each case.

Take `CCC(=O)Nc1ccc(Cl)c(Cl)c1`: the Potency entry in test [1], in test [2], in test [3], in [4], in test [5] and in test [6] was “inactive” throughout. The Potency result in test [7], in test [8], in test [9], in [10] and in test [11] was “inactive” throughout.

With `N#Cc1c(Cl)c(Cl)c(Cl)c(C#N)c1Cl`, the Potency was 6.05 µM (active) and 4.9 µM (active) in [1]; 37.8 µM (active) and 38.6 µM (active) in [2]; 3 µM (active) and 3.06 µM (active) in test [3]; 847 nM (active) and 486 nM (active) in [4]; 7.55 µM (active) and 21.7 µM (active) in [5]; 26.8 µM (active) and 24.3 µM (active) in test [7]. The Potency in [8] was 15.1 µM (active) and 9.69 µM (active); in test [9], 5.34 µM (active) and 4.33 µM (active); in test [11], 4.24 µM (active) and 6.11 µM (active); in test [12], 2.68 µM (active) and 3.86 µM (active). Also, the Potency result in test [6] and in test [10] was “inactive” throughout.

Take `Brc1ccc(Br)cc1`: the Potency entry in test [1], in [2], in test [3], in [4], in [5] and in test [6] was “inactive” each time. The Potency result in test [7], in test [8], in test [9], in test [10], in [11] and in [13] was “inactive” throughout. Moreover, the Potency entry in test [14] and in test [12] was “inactive” throughout.

For `[CH3][Sn]([Cl])([Cl])[Cl]`, the Potency entry in [1], in test [2], in test [3], in [4], in test [5] and in test [6] was “inactive” in each case. In addition, the Potency result in test [7], in [8], in test [9], in [10], in [11] and in test [12] was “inactive” throughout.

Consider `C=CC(Cl)CCl` (stereo not drawn), for which the Potency entry in [1], in test [2], in [3], in test [4], in test [5] and in test [6] was “inactive” throughout. Moreover, the Potency result in test [7], in test [8], in test [9], in test [10], in [11] and in test [12] was “inactive” throughout.

For the molecule `CS(=O)(=O)NC(=O)c1cc(Oc2ccc(C(F)(F)F)cc2Cl)ccc1[N+](=O)[O-]`, the Potency result in [1], in test [2], in test [3], in [4], in [5] and in test [6] was “inactive” in each case. The Potency entry in test [7], in test [8], in test [9], in test [11] and in test [12] was “inactive” throughout.

As to `CSc1nc(NC(C)C)nc(NC(C)C)n1`, the Potency entry in test [1], in [2], in test [3], in test [4], in test [5] and in test [6] was “inactive” throughout. Further, the Potency result in test [7], in test [8], in [9], in test [11], in test [13] and in [14] was “inactive” each time.

For the molecule `CCOC(=O)c1ccccc1N`, the Potency entry in test [1], in [2], in [3], in test [4], in test [5] and in test [6] was “inactive” each time. In addition, the Potency entry in test [7], in [8], in [9], in test [10], in [11] and in [12] was “inactive” each time.

The values above are taken from PubChem BioAssay (Tox21).
